Potency data for 40 molecules are collected here from PubChem BioAssay (NCATS).

Results filed as inconclusive are left out. Where a call stands in place of a potency, no number is given. Active and inactive are the calls of the source. The call rests on the fitted dose curve; in most records, active means well fitted inhibition curve with a large enough effect; inconclusive means small, poorly fitted or top-dose-only effect; inactive means flat fitted curve, though single readings scatter.
Potency means the concentration at half of the fitted maximal effect.

The target of this test is Luciferin 4-monooxygenase (Photinus pyralis) (UniProt P08659). In words: Biochemical firefly luciferase enzyme assay for NPC (AID 624030). Further: nearly all actives have a fitted effect of over 70% in size. Particulars: purified P. pyralis luciferase, luminescence, 5 min; series mostly up to 58.6 µM. The text has this: Charcot-Marie-Tooth-Association [CMTA] National Center for Advancing Translational Sciences [NCATS] Charcot-Marie-Tooth (CMT) disease was first characterized by Jean-Martin Charcot and Pierre Marie in France and, independently, by Howard Henry Tooth in England in 1886. CMT is one of the most common inherited neurological diseases, affecting approximately 1 in 2,500 Americans. […] The most prevalent type of CMT is known as CMT1A and caused by a duplication of the PMP22 gene which leads to over-expression of this protein. PMP22 is a glycosylated intrinsic membrane protein accounting for 2-5% of the myelin protein content, and its over-expression results in demyelination and subsequently axonal loss. A pair of cellular transcription-based assays was developed in the S16 rat Schwann cell lines (Hai, M., et al., 2002) stably transfected with orthogonal reporters - firefly luciferase (Fluc) and beta-lactamase (beta-Lac) - whose expression is driven by an intronic regulatory element of the PMP22 gene (Jones, E.A., et al., 2011) to recapitulate endogenous expression of PMP22. A comprehensive library of approved drugs, the NCGC Pharmaceutical Collection (Huang, R., et al., 2011), was screened in the cross-validating platform of the orthogonal reporter assays to identify drug modulators inhibitory towards PMP22 expression. A set of counter-screens was devised to address non-specific activity of the library. An ATP-dependent CellTiter-Glo assay (developed by Promega Corp) was utilized to control cell viability. In addition, biochemical Fluc enzyme assay was performed to assess direct inhibition of the Fluc enzymatic activity. References Hai, M., Muja, N., DeVries, G.H., Quarles, R.H. and Patel, P.I. Comparative analysis of Schwann cell lines as model systems for myelin gene transcription studies. J Neurosci Res, 2002. 69(4): pp 497-508 Huang, R., Southall, N., Wang, Y., Yasgar A., Shinn P., Jadhav, A. , Nguyen, D.-T. and Austin, C.P., The NCGC pharmaceutical collection: a comprehensive resource of clinically approved drugs enabling repurposing and chemical genomics. Sci Transl Med, 2011. 3(80): p. 80ps16.
Sequence of Luciferin 4-monooxygenase (Photinus pyralis) (P08659 whole entry, looked up): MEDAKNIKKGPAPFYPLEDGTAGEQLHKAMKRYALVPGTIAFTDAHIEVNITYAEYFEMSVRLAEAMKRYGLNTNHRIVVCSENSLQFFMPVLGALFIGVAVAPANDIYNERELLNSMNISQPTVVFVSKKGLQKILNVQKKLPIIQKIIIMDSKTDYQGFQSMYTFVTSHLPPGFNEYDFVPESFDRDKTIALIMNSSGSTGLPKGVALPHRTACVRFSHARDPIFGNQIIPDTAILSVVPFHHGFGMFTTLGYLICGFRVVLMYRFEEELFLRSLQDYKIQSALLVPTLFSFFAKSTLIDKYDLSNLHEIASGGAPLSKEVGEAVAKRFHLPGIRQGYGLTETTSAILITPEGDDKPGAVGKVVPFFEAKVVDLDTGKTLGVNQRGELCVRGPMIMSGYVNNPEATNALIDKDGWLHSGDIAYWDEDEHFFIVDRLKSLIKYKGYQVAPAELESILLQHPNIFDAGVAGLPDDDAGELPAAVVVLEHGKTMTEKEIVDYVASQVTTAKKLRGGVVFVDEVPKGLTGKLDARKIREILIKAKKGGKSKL
Compounds were transferred to the plates in 23nl, and one microliter/well luciferase enzyme-buffer solution (10 nM P. pyralis luciferase and 50 mM Tris Acetate final concentrations) was dispensed yielding a final reaction volume of […]. Luciferase luminescence was measured by a ViewLux plate reader within 5 minutes of enzyme-buffer addition. The % activity was determined by normalizing to the average readings of PTC124 (a positive control) relative to DMSO (0% Activity). The concentration-effect curves were then classified based on curve quality (r2), response magnitude and degree of measured activity.
As for `CCCCOC(=O)c1ccccc1C(=O)OCc1ccccc1`, the Potency entry is “inactive”.

Regarding `CC(C)(C)NC[C@H](O)c1ccc(O)cc1Cl`, the Potency result is “inactive”.

Turning to `C#CC1(O)CCC2C3CCC4=CC(=O)CCC4(C)C3CCC21C` (stereo not given), the Potency result is “inactive”.

With `CCOCCOC(C)=O`, the Potency entry was “inactive”.

As to `NC(=O)CN1CC(O)CC1=O` (stereo not given), the Potency result is “inactive”.

As for `CC[N+]1(CCOC(=O)C(O)(c2ccccc2)c2ccccc2)CCCCC1`, the Potency result is “inactive”.

As for `C[N+](C)(C)CC(=O)O`, the Potency result is “inactive”.

Regarding `C=CCC1=C(C)C(OC(=O)C2C(C=C(C)C)C2(C)C)CC1=O` (stereo not given), the Potency entry is “inactive”.

In the case of `O=C(Nc1ccccc1-c1ccc(Cl)cc1)c1cccnc1Cl`, the Potency entry is “inactive”.

On to `CC(C)NCC(O)c1ccc([N+](=O)[O-])cc1` (stereo not given), for which the Potency entry is “inactive”.

As to `O=C(O)COc1nc(Cl)c(Cl)cc1Cl`, the Potency entry is “inactive”.

Regarding `O=C(O)COc1ccccc1`, the Potency result was “inactive”.

Consider `C[C@]12N[C@H](Cc3ccccc31)c1ccccc12`, for which the Potency result was “inactive”.

As for `C1CCC(NC2CCCCC2)CC1`, the Potency entry was “inactive”.

For the molecule `CCCN1CCC[C@H](c2cccc(O)c2)C1`, the Potency result is “inactive”.

Regarding `C=CC(=O)NCNC(=O)C=C`, the Potency entry was “inactive”.

On to `Cc1cc(O)ccc1Cl`, for which the Potency result is “inactive”.

For the molecule `CCCCCCCCCCCCCCCC[N+](C)(C)C`, the Potency entry was “inactive”.

Take `Nc1ccc(Cl)cc1N`: the Potency was 3.32 µM (active).

Turning to `CC(C)NC(C)Cc1ccc(I)cc1` (stereo not given), the Potency entry was “inactive”.

`COC(=O)[C@@H](N)CCCN=C(N)N[N+](=O)[O-]`: the Potency result was “inactive”.

Turning to `COc1cc([C@@H]2c3cc4c(cc3[C@@H](O)C3COC(=O)C32)OCO4)cc(OC)c1O` (stereo not given in full), the Potency entry was “inactive”.

Consider `CC(C)(C)C(O)C(Oc1ccc(Cl)cc1)n1cncn1` (stereo not given), for which the Potency entry was “inactive”.

As for `O=S(=O)(O)C(F)(F)C(F)(F)C(F)(F)C(F)(F)F`, the Potency entry is “inactive”.

Consider `C[C@@H]1[C@H](O)[C@@H](C)C=CC=CCCC=CC=CC=CC=C[C@H](O[C@H]2O[C@@H](C)[C@H](O)[C@@H](N)[C@@H]2O)CC2O[C@](O)(C[C@@H](O)[C@H](O)CC[C@@H](O)C[C@@H](O)C[C@@H](O)CC(=O)O[C@H]1C)C[C@H](O)[C@H]2C(=O)O`, for which the Potency result was “inactive”.

Turning to `CC(C)Oc1cccc(NC(=O)c2ccccc2C(F)(F)F)c1`, the Potency entry was “inactive”.

As for `O=C(O)c1ccccc1O`, the Potency entry was “inactive”.

Take `O=[N+]([O-])c1cc([N+](=O)[O-])c2ccccc2c1`: the Potency entry is “inactive”.

With `NC1=NC(=O)N2CC12` (stereo not given), the Potency result is “inactive”.

In the case of `COc1ccc(C(c2ccc(OC)cc2)C(Cl)(Cl)Cl)cc1`, the Potency entry is “inactive”.

Consider `CN[C@@H]1C[C@@H](c2ccc(Cl)c(Cl)c2)c2ccccc21`, for which the Potency entry is “inactive”.

Take `CC(=O)OCC1=C(C(=O)O)N2C(=O)[C@@H](N)[C@@H]2SC1`: the Potency result was “inactive”.

In the case of `COCCOCCO`, the Potency result is “inactive”.

Consider `Nc1ccc(N=Nc2ccccc2)cc1`, for which the Potency is 5.26 µM (active).

With `Nc1c(Cl)c(Cl)c(Cl)c(Cl)c1Cl`, the Potency result was “inactive”.

Regarding `CCCCc1ccc(C(=O)O)nc1`, the Potency result is “inactive”.

With `CC(=O)[O][Hg][c]1ccccc1`, the Potency is 2.56 µM (active).

Take `CCCN(CCC)c1c([N+](=O)[O-])cc(S(N)(=O)=O)cc1[N+](=O)[O-]`: the Potency entry is “inactive”.

As for `C[C@]12CCC(=O)C(O)=C1CC[C@@H]1[C@H]3CCC(=O)[C@@]3(C)CC[C@@H]12`, the Potency result was “inactive”.

As for `S=C(SSC(=S)N1CCCCC1)N1CCCCC1`, the Potency is 8.09 µM (active).
